Active and inactive are the calls of the source. No rule for the calls is given here.

Pantothenate synthetase (Mycobacterium tuberculosis (strain ATCC 25618 / H37Rv)), sequence (P9WIL5 whole entry, looked up): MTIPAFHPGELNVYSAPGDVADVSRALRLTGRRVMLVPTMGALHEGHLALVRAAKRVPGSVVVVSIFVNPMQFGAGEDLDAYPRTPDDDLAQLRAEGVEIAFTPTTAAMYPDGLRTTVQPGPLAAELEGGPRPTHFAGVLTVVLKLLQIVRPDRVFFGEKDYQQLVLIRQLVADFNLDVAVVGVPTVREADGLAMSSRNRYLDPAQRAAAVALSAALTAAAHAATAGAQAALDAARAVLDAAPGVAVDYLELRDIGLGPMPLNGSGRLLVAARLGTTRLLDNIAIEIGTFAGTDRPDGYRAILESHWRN

The assay addresses Pantothenate synthetase (Mycobacterium tuberculosis (strain ATCC 25618 / H37Rv)) (UniProt P9WIL5). The experiment in a line: Recombinant Mtb pantothenate synthetase (PanC) inhibitors, coupled enzyme, confirmatory (AID 375).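 Also: 0% = full reaction with vehicle and 100% = no enzyme background.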 Conditions: coupled enzyme assay; at 10 µM, stronger effect = higher value.
With `Cc1noc(NS(=O)(=O)c2ccc(N)cc2)c1C`, the inhibition (as a rule, the drop in the measured response relative to a control, in per cent) was 0% (inactive).

On to `CN(C)CCCN1c2ccccc2CCc2ccc(Cl)cc21`, for which the inhibition is 1% (inactive).

Consider `CCOC(=O)N1CCC(NC(=O)CS(=O)(=O)Cc2nc(-c3ccccc3C)oc2C)CC1`, for which the inhibition is 3% (inactive).

For `c1ccc(-c2nc3ccccc3nc2-c2ccccn2)nc1`, the inhibition is 0% (inactive).

Take `C=CCn1c(SCC(=O)NCCCC)nc2scc(-c3ccco3)c2c1=O`: the inhibition is 0% (inactive).

Consider `O=C(O)CCc1ccc(-c2cccs2)n1NC(=O)c1ccccc1Br`, for which the inhibition was 0% (inactive).

With `CCC(=O)N1CCc2cc(S(=O)(=O)CCC(=O)Nc3nc(C)cs3)ccc21`, the inhibition was 5% (inactive).

Turning to `O=C(O)CSc1ncn[nH]1`, the inhibition was 0% (inactive).

For the molecule `Cc1ccc2c(c1)C(O)(CC(=O)c1ccc3c(c1)OCO3)C(=O)N2` (stereo not drawn), the inhibition is 0% (inactive).

As to `COc1ccccc1C1C(C(C)=O)=C(O)C(=O)N1CCc1ccccc1` (stereo not drawn), the inhibition was 8% (inactive).

For `COC(=O)C1CCN(C(=O)CSc2nnc(-c3ccncc3)o2)CC1`, the inhibition was 0% (inactive).

For the molecule `O=C(NCCCN1CCOCC1)c1cc(-c2ccc(Cl)cc2)on1`, the inhibition was 4% (inactive).

With `CC1CCCN(S(=O)(=O)c2coc(C(N)=O)c2)C1` (stereo not drawn), the inhibition was 0% (inactive).

On to `CN(C(=O)COc1cc(=O)n(C)c2ccccc12)c1ccc(Br)cc1`, for which the inhibition is 0% (inactive).

Regarding `O=C(CCn1c(=O)sc2ccccc21)Nc1cccnc1`, the inhibition is 6% (inactive).

Take `O=C(CS(=O)CC(=O)Nc1cccc2c1CCCC2)Nc1ccc(F)cc1` (stereo not drawn): the inhibition was 0% (inactive).

Take `CN1CCCN(CC(O)COCc2cccs2)CC1` (stereo not drawn): the inhibition was 0% (inactive).

As to `CCSc1nnc(-c2ccc(OC)cc2)o1`, the inhibition was 0% (inactive).

Take `O=C(Cn1c(-c2cncs2)nc2ccccc21)NC1CCCC1`: the inhibition is 0% (inactive).

Consider `O=C1N(CCCCN2C(=O)C3(OCCO3)c3ccccc32)c2ccccc2C12OCCO2`, for which the inhibition is 0% (inactive).

Consider `Cc1ccc(NC(=O)CSc2nnc(-c3ccc(S(=O)(=O)N4CCOCC4)cc3)n2C)cc1`, for which the inhibition is 1% (inactive).

With `Cc1cc(C)cc(N(CC(=O)Nc2cccc(C)n2)S(=O)(=O)c2c(C)noc2C)c1`, the inhibition is 0% (inactive).

Consider `N#Cc1cc2c(nc1SCC(=O)Nc1sc3c(c1C#N)CCC3)CCCCC2`, for which the inhibition was 0% (inactive).

The values above are taken from PubChem BioAssay.
